High-throughput results (PubChem)
Anthrax LF inh2 = blocks Bacillus anthracis lethal factor protease; P15917; multiplex microsphere protease cleavage assay, LF; inhibition, % at 10 µM; 360,000 compounds, 0.12% hits; AID 588501; further: plate controls were buffer without enzyme for full effect and enzyme alone for no effect
Target sequence (P15917 whole entry, looked up): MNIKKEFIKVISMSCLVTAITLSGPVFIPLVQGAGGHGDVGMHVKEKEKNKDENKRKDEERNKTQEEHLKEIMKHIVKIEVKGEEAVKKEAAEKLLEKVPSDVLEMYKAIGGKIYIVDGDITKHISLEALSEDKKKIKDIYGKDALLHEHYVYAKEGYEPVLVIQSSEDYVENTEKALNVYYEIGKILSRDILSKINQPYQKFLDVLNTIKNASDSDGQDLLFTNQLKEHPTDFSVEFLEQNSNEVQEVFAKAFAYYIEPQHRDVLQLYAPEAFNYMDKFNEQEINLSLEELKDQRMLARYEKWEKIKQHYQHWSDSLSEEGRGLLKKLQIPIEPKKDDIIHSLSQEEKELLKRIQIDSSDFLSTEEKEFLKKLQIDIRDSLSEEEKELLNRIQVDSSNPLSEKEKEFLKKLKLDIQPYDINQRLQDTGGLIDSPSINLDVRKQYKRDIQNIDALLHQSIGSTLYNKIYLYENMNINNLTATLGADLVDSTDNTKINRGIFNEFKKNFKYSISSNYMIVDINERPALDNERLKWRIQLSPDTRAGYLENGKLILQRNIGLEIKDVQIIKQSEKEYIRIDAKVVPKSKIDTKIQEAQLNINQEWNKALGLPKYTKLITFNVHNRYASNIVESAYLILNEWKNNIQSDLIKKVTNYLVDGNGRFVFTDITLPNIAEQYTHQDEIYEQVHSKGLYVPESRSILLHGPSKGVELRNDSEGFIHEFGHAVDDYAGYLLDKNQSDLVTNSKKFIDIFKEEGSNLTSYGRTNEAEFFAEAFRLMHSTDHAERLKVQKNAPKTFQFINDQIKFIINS
SSB-PriA inh = K. pneumoniae PriA-SSBct interaction inhibition; AlphaScreen SSBct-PriA binding, biotinylated peptide; inhibition, % at 33 µM; 430,000 compounds, 0.6% hits; AID 1272365; in the data active means inhibition mostly above about 37%, no sharp cut-off; inactive means mostly below about 20%;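 further: plate controls were negative control peptide for no effect and reference peptide for full effect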
BoNT-F LC inh = BoNT F light chain protease inhibition | Multiplex microsphere protease cleavage assay, flow cytometry | inhibition, % at 10 µM | 360,000 compounds, 0.22% hits | AID 588497; in the data active means inhibition above about 35%, passing the limit was not always enough; inconclusive means no clear call, values can overlap the other calls; further: plate controls were buffer without enzyme for full effect and enzyme alone for no effect
Bead autofluor = compound fluorescence in toxin protease inhibitor counterscreen; 360,000 compounds, 3.1% hits; compound autofluorescence counterscreen, microsphere flow cytometry; stronger effect = higher value; fluorescence intensity (concentration not given with the values); AID 624483; in the data active means fluorescence intensity above about 16000; inconclusive means no clear call, values can overlap the other calls
BoNT-A LC inh2 = inhibitors of Botulinum neurotoxin A light chain protease; multiplex microsphere protease substrate cleavage, flow cytometry; inhibition, % at 10 µM; 360,000 compounds, 0.17% hits; AID 588499; further: plate controls were buffer without enzyme for full effect and enzyme alone for no effect
* marks the source's active call; other numbers are inactive results. In the library only some 3.1% were active in any assay of this set; here they are far more common. Unless noted, no stated cut-off is given here; in the data, active means inhibition above about 30%; inconclusive means no clear call, values can overlap the other calls; inactive means below that.

COc1ccc(/C=N/OC/C(O)=C(\C#N)c2nc3ccccc3[nH]2)cc1 was read as Anthrax LF inh2 0, BoNT-F LC inh 1, Bead autofluor 22111* and BoNT-A LC inh2 4.
N#Cc1ccsc1NC(=O)CSc1ncn[nH]1 was read as Anthrax LF inh2 0, SSB-PriA inh -6, BoNT-F LC inh 1, Bead autofluor 22762* and BoNT-A LC inh2 3.
Screening Cc1ccc(-n2ncc3c(C(C)C)nnc(SCC(=O)NC(C)C)c32)cc1C returned SSB-PriA inh 5.
For O=[N+]([O-])c1ccc(Cl)c(/C=N/N2CCN(Cc3ccc(Cl)cc3)CC2)c1 the results were Anthrax LF inh2 -8, BoNT-F LC inh 4, Bead autofluor 18114* and BoNT-A LC inh2 inconclusive.
COc1cn(CC(=O)Nc2ccc(Cl)cc2)c(CO)cc1=O was read as SSB-PriA inh 10.
For COC(=O)c1sc(NC(=O)COc2ccc(C)cc2)nc1C the results were Anthrax LF inh2 1, SSB-PriA inh 7, BoNT-F LC inh 4, Bead autofluor 20397* and BoNT-A LC inh2 1.
`O=C(Nc1cc(C(=O)N2CCCC2)ccc1N1CCCC1)C1CC1` gave Anthrax LF inh2 -1, SSB-PriA inh -16, BoNT-F LC inh -3, Bead autofluor 22662* and BoNT-A LC inh2 inconclusive.
`CN(C)c1nc2ccc(OCCN3CCCCC3)cc2s1` gave Anthrax LF inh2 0, SSB-PriA inh -11, BoNT-F LC inh -1, Bead autofluor 23663* and BoNT-A LC inh2 -1.
`O=C(NCCCc1ccccc1)C1CC(=O)N(c2ccc3c(c2)OCCO3)C1` (configuration not stated) gave Anthrax LF inh2 -2, SSB-PriA inh -15, BoNT-F LC inh 2, Bead autofluor 20162* and BoNT-A LC inh2 inconclusive.
For Cc1nn(-c2cc(N3CCCCC3)ccc2N)c(=O)c2ccccc12 the results were Anthrax LF inh2 0, SSB-PriA inh 23, BoNT-F LC inh 0, Bead autofluor 20582* and BoNT-A LC inh2 inconclusive.
O=C1CC(NC(=O)C2CCC2)CN1 (configuration not stated) was read as SSB-PriA inh -8.
For Cc1cc2ccccc2n1CCNC(=O)c1ccc(C(F)(F)F)cc1 the results were SSB-PriA inh -4.
Brc1ccc(-c2nc(-c3cccnc3)no2)o1 was read as Anthrax LF inh2 -8, SSB-PriA inh -27, BoNT-F LC inh -14, Bead autofluor 4017 and BoNT-A LC inh2 -1.
Screening NC(N)=Nc1ccc(C=C2C=Cc3ccccc32)cc1 returned Anthrax LF inh2 -4, SSB-PriA inh 42*, BoNT-F LC inh -26, Bead autofluor 3675 and BoNT-A LC inh2 0.
Cc1ccc(S(=O)(=O)NC(=O)Nc2ccccc2)cc1 was read as Anthrax LF inh2 -5, SSB-PriA inh -13, BoNT-F LC inh 2, Bead autofluor 4093 and BoNT-A LC inh2 0.
`CCOC(=O)c1ccc(NC(=O)CSc2nnnn2C2CCCCC2)cc1` gave Anthrax LF inh2 -3, SSB-PriA inh -8, BoNT-F LC inh 4, Bead autofluor 2973 and BoNT-A LC inh2 0.
`Cc1cc(N2CCN(c3ccc(C(F)(F)F)cc3[N+](=O)[O-])CC2)c2ccccc2n1` gave Anthrax LF inh2 -8, SSB-PriA inh 46*, BoNT-F LC inh 2, Bead autofluor 3352 and BoNT-A LC inh2 -1.
O=C(NC[C@H](O)c1ccoc1)c1cc(=O)c2ccccc2o1 was read as SSB-PriA inh -2.
For COc1ccc(NS(=O)(=O)c2ccc(NC(C)=O)cc2)c(OC)c1 the results were Anthrax LF inh2 -4, SSB-PriA inh -5, BoNT-F LC inh -17, Bead autofluor 3994 and BoNT-A LC inh2 0.
Screening CCNC(=S)N/N=C/c1ccc(OCC(=O)Nc2ccc(C)cc2)cc1 returned Anthrax LF inh2 -4, BoNT-F LC inh -5, Bead autofluor 20930* and BoNT-A LC inh2 -1.
Screening COC(=O)c1ccc(NC(=O)C(=O)NC[C@@](O)(c2cccs2)C2CC2)cc1 returned SSB-PriA inh -14.
For COC(=O)c1c(NC(=O)C2CC=CCC2C(=O)O)sc(C(N)=O)c1C (configuration not stated) the results were Anthrax LF inh2 -3, SSB-PriA inh -5, BoNT-F LC inh -2, Bead autofluor 2808 and BoNT-A LC inh2 -1.
Cc1ccc(CNC(=O)C(=O)NCCN2CCN(c3ccccc3)CC2)cc1 was read as SSB-PriA inh -7.
For CC12CCC(C(=O)NC(c3ccccc3)c3ccccc3)(OC1=O)C2(C)C (configuration not stated) the results were Anthrax LF inh2 0, SSB-PriA inh -6, BoNT-F LC inh 5, Bead autofluor 22368* and BoNT-A LC inh2 4.
Screening CCOc1ccc(C(c2c(O)nc(SC)n(C)c2=O)c2c(O)nc(SC)n(C)c2=O)cc1 returned Anthrax LF inh2 0, SSB-PriA inh -7, BoNT-F LC inh 4, Bead autofluor 22263* and BoNT-A LC inh2 1.
For COc1cc(C(=O)NCCc2ccc(F)cc2)ccc1OCC(=O)N1CCOCC1 the results were SSB-PriA inh -7.
CCC(=O)Nc1cccc(NC(=O)c2ccc(C)c([N+](=O)[O-])c2)c1 was read as Anthrax LF inh2 0, SSB-PriA inh 10, BoNT-F LC inh 0, Bead autofluor 10494 and BoNT-A LC inh2 0.
Screening N#Cc1c(NC(=O)CSc2nc3c(c(C(F)(F)F)n2)CCc2ccccc2-3)sc2c1CCCC2 returned Anthrax LF inh2 -1, SSB-PriA inh -14, BoNT-F LC inh 0, Bead autofluor 22691* and BoNT-A LC inh2 -2.
O=C(NCCN1Cc2cc(Cl)ccc2OCC1=O)c1cnccn1 was read as SSB-PriA inh 50*.
For Cc1cccc(OCCNc2cc(N3CCN(C)CC3)ccc2[N+](=O)[O-])c1 the results were Anthrax LF inh2 0, SSB-PriA inh 6, BoNT-F LC inh 4, Bead autofluor 10580 and BoNT-A LC inh2 0.
For Nc1c(N2CCCC2)cc(Cl)c2nonc12 the results were Anthrax LF inh2 -40, SSB-PriA inh -6, BoNT-F LC inh -47, Bead autofluor 9434 and BoNT-A LC inh2 0.
COC(=O)C(C)Sc1nnc(-c2ccncc2)o1 (configuration not stated) was read as Anthrax LF inh2 -5, SSB-PriA inh -9, BoNT-F LC inh -2, Bead autofluor 21757* and BoNT-A LC inh2 inconclusive.
For O=C(c1cc2cc([N+](=O)[O-])ccc2oc1=O)N1CCN(c2ncccn2)CC1 the results were Anthrax LF inh2 -2, SSB-PriA inh -11, BoNT-F LC inh 38*, Bead autofluor 7793 and BoNT-A LC inh2 6.
CCn1c(SCC(=O)NCc2cccs2)nnc1-c1cccs1 was read as Anthrax LF inh2 -1, SSB-PriA inh -9, BoNT-F LC inh 0, Bead autofluor 23563* and BoNT-A LC inh2 -2.
Screening FC(F)Oc1ccc(-n2c(-c3ccc(Cl)c(Cl)c3)c[nH]c2=S)cc1 returned SSB-PriA inh 26.
CCOC(=O)CSc1nc2ccsc2c(=O)n1C1CCN(C(=O)OCC)CC1 was read as Anthrax LF inh2 -4, SSB-PriA inh -8, BoNT-F LC inh 0, Bead autofluor 8035 and BoNT-A LC inh2 0.
